Results reported in PubChem BioAssay (Tox21).
Records with an inconclusive call do not appear. Activity calls are given as the source filed them. Unless noted, the call rests on the fitted dose curve.

Experiments:
[1] = Nuclear factor erythroid 2-related factor 2/antioxidant responsive element (Nrf2/ARE) small molecule agonists: qHTS cell viability counter screen in human keratinocytes (AID 1919968; active means well fitted curve in the direction sought with a large enough effect in the repeat runs; an effect the other way counts as inactive or inconclusive; further: nearly all actives have a fitted effect of over 55% in size; further: potency means the concentration at half of the fitted maximal effect)
Outline: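 HaCaT ARE reporter line, 1,500 cells/well; 5 h settle, 37 C/5% CO2; cpd in DMSO pinned; 23 h exposure; CellTiter-Fluor, 1 h; fluorescence.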

[2] = Nuclear factor erythroid 2-related factor 2/antioxidant responsive element (Nrf2/ARE) small molecule agonists: luciferase reporter gene qHTS assay in human keratinocytes (AID 1919969); further: nearly all actives have a fitted effect of over 35% in size; further: potency means the concentration at half of the fitted maximal effect
[3] = target: Gonadotropin-releasing hormone receptor (Homo sapiens) (UniProt P30968); test: Human gonadotropin-releasing hormone receptor (GnRHR) small molecule agonists, calcium flux assay in GnRHR-HEK293 cells (AID 1920063); further: nearly all actives have a fitted effect of over 35% in size; further: potency means the concentration at half of the fitted maximal effect
Chain of Gonadotropin-releasing hormone receptor (Homo sapiens) (P30968 whole entry, looked up): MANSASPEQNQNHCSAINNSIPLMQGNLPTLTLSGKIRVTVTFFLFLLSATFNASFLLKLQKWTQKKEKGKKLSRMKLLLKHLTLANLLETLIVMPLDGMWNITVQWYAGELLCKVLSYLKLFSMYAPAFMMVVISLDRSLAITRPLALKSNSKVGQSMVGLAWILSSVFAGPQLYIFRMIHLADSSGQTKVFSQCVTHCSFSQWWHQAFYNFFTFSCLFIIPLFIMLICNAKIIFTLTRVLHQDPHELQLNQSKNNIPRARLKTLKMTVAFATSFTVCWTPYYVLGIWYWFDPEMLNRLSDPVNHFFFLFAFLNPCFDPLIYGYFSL
Outline: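 GnRHR-HEK293, 1500 cells/well, 18 h 37 C/5% CO2; Ca dye 1 h 37 C; cpd pinned (DMSO), agonist mode; kinetic FL 480/540, 3 min, 1 s reads; 15 conc, n=3.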

[4] = target: KiSS-1 receptor (Homo sapiens) (UniProt Q969F8); test: Human kisspeptin (KISS1R) small molecule agonists, calcium flux assay in KISS1R-HEK293 cells (AID 1920064; active means well fitted curve in the direction sought with a large enough effect in the repeat runs; an effect the other way counts as inactive or inconclusive; further: potency means the concentration at half of the fitted maximal effect)
Chain of KiSS-1 receptor (Homo sapiens) (Q969F8 whole entry, looked up): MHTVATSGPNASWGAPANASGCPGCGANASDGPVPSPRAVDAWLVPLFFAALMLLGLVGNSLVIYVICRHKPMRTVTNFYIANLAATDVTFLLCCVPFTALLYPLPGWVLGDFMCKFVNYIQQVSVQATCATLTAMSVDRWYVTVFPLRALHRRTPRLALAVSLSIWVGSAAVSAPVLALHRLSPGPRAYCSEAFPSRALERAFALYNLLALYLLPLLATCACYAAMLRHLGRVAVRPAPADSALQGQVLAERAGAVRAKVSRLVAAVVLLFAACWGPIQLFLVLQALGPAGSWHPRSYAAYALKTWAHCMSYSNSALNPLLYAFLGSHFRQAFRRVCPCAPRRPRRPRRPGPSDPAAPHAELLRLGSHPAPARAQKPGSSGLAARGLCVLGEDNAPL
Outline: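 Stable human KISS1R HEK293 line; 18 h plating, 37 C/5% CO2; calcium dye 1 h 37 C; compound pin transfer; kinetic fluorescence Ex/Em 480/540, 3 min.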

[5] = G protein-coupled receptor (GPCR) small molecule agonists, calcium flux assay: HEK293 wild type cell line counter screen (AID 1920065); further: potency means the concentration at half of the fitted maximal effect
Outline: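 Kinetic fluorescence at Ex/Em 480/540, recorded every second over 3 min, served as the read-out after compound addition. Each compound was tested at 15 concentrations in triplicate on cells pre-loaded with calcium dye for 1 h.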

[6] = p53 small molecule agonists, cell-based qHTS assay with human liver microsomes (AID 1963577);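 further: p53 response element beta-lactamase reporter cells with liver microsomes plus NADPH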
Outline: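 In this qHTS, p53 response-element beta-lactamase cells receive test compound together with a microsome/NADPH activating system (0.5 mg/mL final each) and are incubated 16 h at 37 C before LiveBLAzer fluorescence detection.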

[7] = p53 small molecule agonists, cell-based qHTS assay with rat liver microsomes (AID 1963578)
Outline: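 Agonist mode in p53RE-bla reporter cells, with compounds co-incubated 16 h at 37 C alongside 0.5 mg/mL rat liver microsomes and 0.5 mg/mL NADPH (final), followed by a 2 h LiveBLAzer detection step.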

[8] = p53 small molecule agonists, cell-based qHTS assay with human liver microsomes: qHTS cell viability counter screen (AID 1963579); further: nearly all actives have a fitted effect of over 45% in size; further: potency means the concentration at half of the fitted maximal effect
Outline: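 Metabolically activated exposure: compounds, human liver microsomes and NADPH (0.5 mg/mL final apiece) were added to p53RE-bla cells seeded 5 h earlier, left 16 h at 37 C, and then assessed for viability by CellTiter-Glo luminescence.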

[9] = p53 small molecule agonists, cell-based qHTS assay with rat liver microsomes: qHTS cell viability counter screen (AID 1963580); further: nearly all actives have a fitted effect of over 45% in size; further: potency means the concentration at half of the fitted maximal effect
Outline: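 In HCT-116 cells carrying a p53 response element-bla reporter, compounds were metabolically activated in situ by rat liver microsomes with NADPH over 16 h. Cell ATP content then served as the cytotoxicity measure.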

[10] = p53 small molecule agonists, cell-based qHTS assay: qHTS cell viability counter screen (AID 1963581); further: nearly all actives have a fitted effect of over 45% in size; further: potency means the concentration at half of the fitted maximal effect
Outline: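 HCT-116 p53RE-bla cells, 4,000/well, plated 5 h before compound pin transfer; 16 h at 37 C; bla substrate 2 h RT; then CellTiter-Glo, 30 min RT, luminescence.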

[11] = target: Muscarinic acetylcholine receptor M1 (Homo sapiens) (UniProt P11229); test: Cholinergic receptor muscarinic 1 (CHRM1) small molecule agonists, cell-based qHTS assay (AID 1963589); further: nearly all actives have a fitted effect of over 35% in size; further: potency means the concentration at half of the fitted maximal effect
Chain of Muscarinic acetylcholine receptor M1 (Homo sapiens) (P11229 whole entry, looked up): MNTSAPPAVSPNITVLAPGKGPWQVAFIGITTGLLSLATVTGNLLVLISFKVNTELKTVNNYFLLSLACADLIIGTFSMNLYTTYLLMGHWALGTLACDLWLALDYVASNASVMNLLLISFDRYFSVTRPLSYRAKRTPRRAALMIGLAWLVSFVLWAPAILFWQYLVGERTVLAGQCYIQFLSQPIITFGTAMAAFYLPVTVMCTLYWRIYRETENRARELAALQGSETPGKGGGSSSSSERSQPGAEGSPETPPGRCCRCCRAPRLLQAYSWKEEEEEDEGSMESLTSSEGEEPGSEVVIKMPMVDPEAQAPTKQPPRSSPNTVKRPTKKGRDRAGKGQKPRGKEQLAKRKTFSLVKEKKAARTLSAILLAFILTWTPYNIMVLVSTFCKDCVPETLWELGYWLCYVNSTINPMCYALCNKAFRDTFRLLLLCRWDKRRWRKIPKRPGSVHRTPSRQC
Outline: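 Human M1 in stable CHO line; 18 h plating, 1 h dye load 37 C; cpd added (agonist mode); Ca2+ fluorescence kinetic read, 1 s intervals; 15 conc, 3 runs.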

[12] = target: Beta-2 adrenergic receptor (Homo sapiens) (UniProt P07550); test: Adrenergic beta2 receptor (ADRB2) small molecule antagonists, cell-based qHTS assay (AID 1963592); further: nearly all actives have a fitted effect of over 50% in size; further: potency means the concentration at half of the fitted maximal effect; on activity change, negative = inhibition: series mostly up to about 92 µM
Chain of Beta-2 adrenergic receptor (Homo sapiens) (P07550 whole entry, looked up): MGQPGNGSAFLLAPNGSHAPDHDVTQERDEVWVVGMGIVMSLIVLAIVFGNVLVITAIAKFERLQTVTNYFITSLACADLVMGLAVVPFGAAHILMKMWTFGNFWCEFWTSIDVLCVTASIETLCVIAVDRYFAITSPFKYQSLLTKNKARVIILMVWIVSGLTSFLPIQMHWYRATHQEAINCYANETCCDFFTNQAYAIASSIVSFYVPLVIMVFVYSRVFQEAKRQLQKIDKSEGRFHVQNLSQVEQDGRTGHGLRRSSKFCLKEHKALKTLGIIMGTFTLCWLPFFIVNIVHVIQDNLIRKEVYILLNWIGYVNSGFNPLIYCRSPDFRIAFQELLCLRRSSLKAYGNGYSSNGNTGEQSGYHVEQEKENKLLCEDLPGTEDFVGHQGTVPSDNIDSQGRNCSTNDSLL
Outline: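 Cells (CHO, stable ADRB2 overexpression) incubated 18-20hr at 37C; compounds added from DMSO; agonist mix (1nM isoproterenol, 100uM IBMX, 25uM Ro-20-1724) added; 0.5hr RT; d2-cAMP and anti-cAMP-cryptate added; 1hr RT; 665/615 nm read.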

[13] = target: D(2) dopamine receptor (Homo sapiens) (UniProt P14416); test: Dopamine D2 receptor (DRD2) small molecule agonists, cell-based qHTS assay (AID 1963594); further: nearly all actives have a fitted effect of over 35% in size
Chain of D(2) dopamine receptor (Homo sapiens) (P14416 whole entry, looked up): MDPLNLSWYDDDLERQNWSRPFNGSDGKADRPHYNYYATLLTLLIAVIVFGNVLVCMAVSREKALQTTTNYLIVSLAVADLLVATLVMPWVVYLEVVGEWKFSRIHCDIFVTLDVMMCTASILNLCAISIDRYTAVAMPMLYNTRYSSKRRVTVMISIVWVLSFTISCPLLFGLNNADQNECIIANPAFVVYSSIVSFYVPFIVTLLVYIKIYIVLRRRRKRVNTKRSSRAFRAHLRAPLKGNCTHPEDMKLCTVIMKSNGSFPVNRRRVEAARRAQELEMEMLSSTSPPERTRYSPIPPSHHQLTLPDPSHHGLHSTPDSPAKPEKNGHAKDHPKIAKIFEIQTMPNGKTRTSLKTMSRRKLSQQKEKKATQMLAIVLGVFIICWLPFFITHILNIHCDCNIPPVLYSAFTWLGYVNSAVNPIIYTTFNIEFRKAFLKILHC
Outline: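 HEK293 cells stably expressing DRD2 were cultured 24 h at 37 C, then given Ro20-1724 (0.1 mM final) and compounds for 10 min at room temperature. NKH477 (200nM) was then added for 30 min. cAMP was read by HTRF.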

[14] = target: D(2) dopamine receptor (Homo sapiens) (UniProt P14416); test: Dopamine D2 receptor (DRD2) small molecule antagonists, cell-based qHTS assay (AID 1963595; active means well fitted inhibition curve with a large enough effect in the signal ratio in the repeat runs, with a control signal flat; the % refers to the signal ratio; further: potency means the concentration at half of the fitted maximal effect)
Outline: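 Cells were plated and grown for 24 h at 37 °C. Ro20-1724 (0.1 mM final) went in first, then compound for 10 min. NKH477 (200 nM) with quinpirole (12 nM) followed for 30 min at RT, then HTRF detection reagents for 1 h.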

[15] = target: 5-hydroxytryptamine receptor 2A (Homo sapiens) (UniProt P28223); test: 5-hydroxytryptamine receptor 2A (HTR2A) small molecule antagonists, cell-based qHTS assay (AID 1963586); further: nearly all actives have a fitted effect of over 45% in size
Chain of 5-hydroxytryptamine receptor 2A (Homo sapiens) (P28223 whole entry, looked up): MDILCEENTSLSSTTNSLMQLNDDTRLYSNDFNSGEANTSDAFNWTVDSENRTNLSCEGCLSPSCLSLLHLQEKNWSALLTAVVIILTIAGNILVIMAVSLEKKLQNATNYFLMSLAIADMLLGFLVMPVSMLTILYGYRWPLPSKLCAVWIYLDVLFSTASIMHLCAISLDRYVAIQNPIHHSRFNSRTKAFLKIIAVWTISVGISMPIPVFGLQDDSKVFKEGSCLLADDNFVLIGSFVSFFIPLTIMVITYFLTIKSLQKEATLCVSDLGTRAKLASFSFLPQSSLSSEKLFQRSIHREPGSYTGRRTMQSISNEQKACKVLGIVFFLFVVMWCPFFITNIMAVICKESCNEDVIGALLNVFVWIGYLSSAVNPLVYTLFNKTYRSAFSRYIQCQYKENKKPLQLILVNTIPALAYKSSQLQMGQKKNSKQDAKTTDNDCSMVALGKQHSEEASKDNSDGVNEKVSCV
Outline: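 Antagonist-mode intracellular calcium assay: DOI (4 nM) added after 5 min compound pre-incubation at room temperature to dye-loaded HTR2A-CHO cells. Fluorescence followed for 3 min, sampled every second.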

[16] = target: 5-hydroxytryptamine receptor 2A (Homo sapiens) (UniProt P28223); test: 5-hydroxytryptamine receptor 2A (HTR2A) small molecule agonists, cell-based qHTS assay (AID 1963587); further: nearly all actives have a fitted effect of over 30% in size; further: potency means the concentration at half of the fitted maximal effect
Outline: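 HTR2A-CHO cells, plated 18 h at 37 C/5% CO2, dye-loaded 1 h at 37 C; compounds in DMSO added by pin tool (agonist mode). Intracellular calcium flux read as kinetic fluorescence on FDSS over 2 min at 1 s intervals.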

[17] = target: Muscarinic acetylcholine receptor M1 (Homo sapiens) (UniProt P11229); test: Cholinergic receptor muscarinic 1 (CHRM1) small molecule antagonists, cell-based qHTS assay (AID 1963588); further: nearly all actives have a fitted effect of over 40% in size; further: potency means the concentration at half of the fitted maximal effect
Outline: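 CHRM1-CHO calcium-flux assay, antagonist mode. Cells were seeded 18 h, dye-loaded 1 h at 37 C and given compound for 5 min at RT, then acetylcholine was added at 50nM. FDSS fluorescence was read 3 min; 15 concentrations, three runs.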

[18] = p53 small molecule agonists, cell-based qHTS assay (AID 1963582; active means well fitted activation curve with a large enough effect in the signal ratio in the repeat runs, not every such curve was filed as active; the % refers to the signal ratio)
Outline: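 Reporter line: p53RE-bla. Pre-incubation 5 h, 37 C, 5% CO2; compound (DMSO, pin tool) 16 h, 37 C; B/G FRET substrate 2 h RT; fluorescence intensity read.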

[19] = cAMP Responsive Elements (CRE) small molecule agonists, cell-based qHTS assay (AID 1963590)
Outline: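 HEK 293T CRE-bla, 2,000 cells/well, 18 h preincubation 37 C/5% CO2; cpds (DMSO) pinned, 3 h; LiveBLAzer B/G FRET substrate, 2 h RT.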

[20] = cAMP Responsive Elements (CRE) small molecule antagonists, cell-based qHTS assay (AID 1963591; active means well fitted inhibition curve with a large enough effect in the signal ratio in the repeat runs, not every such curve was filed as active; the % refers to the signal ratio)
Outline: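 Beta-lactamase reporter read by FRET substrate (LiveBLAzer B/G) after 2 h at room temperature. CRE-bla HEK293T cells had received compound plus 0.25 uM (final) NKH477 for 3 h at 37 °C.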
On the % scale 0 is the no-effect control and ±100 the full control effect.

C=CC(=O)[O][Sn]([CH2]CCC)([CH2]CCC)[CH2]CCC
active: Potency [1] 0.969 µM | Potency [2] 1.37 µM | Potency [3] 5.49 µM | Potency [4] 19.5 µM | Potency [5] 38.9 µM | Potency [8] 5.13 µM | Potency [9] 8.14 µM | Potency [10] 1.62 µM | Potency [11] 11 µM | Potency [12] 0.969 µM | Potency [14] 2.43 µM
inactive: Potency [6] | Potency [7] | Potency [13]

Cc1c([N+](=O)[O-])c(C)c([N+](=O)[O-])c(C(C)(C)C)c1[N+](=O)[O-]
inactive: Potency [1] | Potency [2] | Potency [3] | Potency [4] | Potency [5] | Potency [6] | Potency [7] | Potency [8] | Potency [9] | Potency [10] | Potency [15] | Potency [16] | Potency [17] | Potency [11] | Potency [12] | Potency [13]

CN/C(=N\[N+](=O)[O-])NCc1cnc(Cl)s1
inactive: Potency [1] | Potency [2] | Potency [3] | Potency [4] | Potency [5] | Potency [6] | Potency [7] | Potency [8] | Potency [9] | Potency [18] | Potency [15] | Potency [16] | Potency [17] | Potency [11] | Potency [19] | Potency [12] | Potency [13] | Potency [14]

CCC(C)(NC(=O)c1cc(Cl)c(C)c(Cl)c1)C(=O)CCl (stereo unspecified)
active: Potency [1] 24.5 µM | Potency [2] 1.54 µM
inactive: Potency [3] | Potency [4] | Potency [5] | Potency [6] | Potency [7] | Potency [8] | Potency [9] | Potency [10] | Potency [17] | Potency [13]

Cc1ccc2c(c1)C1CN(C)CCC1N2 (stereo unspecified)
inactive: activity change, negative = cytotoxicity [1] -10.1% [at 19 µM] | activity, positive = activation [2] -3.42% [at 19 µM] | activity change [3] 1.2% [at 11.8 µM, hits give high values] | activation [4] -0.319% [at 15.8 µM] | activation [5] -0.508% [at 11.8 µM] | activation [6] 3.07% [at 13.5 µM] | activation [7] -0.463% [at 13.6 µM] | activity change, negative = cytotoxicity [8] -1.76% [at 13.5 µM] | activity change, negative = cytotoxicity [9] -8.73% [at 13.5 µM] | activity change, negative = cytotoxicity [10] 13.5% [at 13.5 µM] | activation [11] -0.313% [at 15.8 µM] | activation [19] -1.75% [at 19 µM] | activity change, negative = inhibition [20] -7.6% [at 18.9 µM] | activation [13] -2.85% [at 19 µM] | activity change, negative = inhibition [14] -2.92% [at 18.9 µM]
active: Potency [16] 0.165 µM

CCOC(=O)/C=C(C)/C=C/C[C@@H](C)CCCC(C)C
active: Potency [2] 68.6 µM
inactive: Potency [1] | Potency [3] | Potency [4] | Potency [5] | Potency [6] | Potency [7] | Potency [8] | Potency [9] | Potency [10] | Potency [17] | Potency [11] | Potency [19] | Potency [20] | Potency [12] | Potency [13] | Potency [14]

CCCCC(=O)Cl
inactive: Potency [1] | Potency [2] | Potency [3] | Potency [4] | Potency [5] | Potency [6] | Potency [7] | Potency [8] | Potency [9] | Potency [18] | Potency [15] | Potency [16] | Potency [17] | Potency [11] | Potency [20] | Potency [12] | Potency [13] | Potency [14]

CSC1=N[C@@](C)(c2ccccc2)C(=O)N1Nc1ccccc1
inactive: Potency [1] | Potency [2] | Potency [3] | Potency [4] | Potency [5] | Potency [6] | Potency [7] | Potency [8] | Potency [9] | Potency [10] | Potency [16] | Potency [11] | Potency [19] | Potency [20] | Potency [12] | Potency [13] | Potency [14]

O=C(O)C(Br)CBr (stereo unspecified)
inactive: Potency [1] | Potency [2] | Potency [3] | Potency [4] | Potency [5] | Potency [6] | Potency [7] | Potency [8] | Potency [9] | Potency [18] | Potency [15] | Potency [16] | Potency [17] | Potency [11] | Potency [19] | Potency [12] | Potency [13] | Potency [14]

COc1ccc(C(c2ccc(OC)cc2)C(Cl)(Cl)Cl)cc1
active: Potency [1] 19.2 µM | Potency [2] 27.1 µM
inactive: Potency [3] | Potency [4] | Potency [5] | Potency [6] | Potency [7] | Potency [8] | Potency [9] | Potency [10] | Potency [15] | Potency [16] | Potency [11] | Potency [12]

CS(=O)(=O)c1ccc(C(=O)C2C(=O)CCCC2=O)c(Cl)c1COCC(F)(F)F
inactive: Potency [1] | Potency [2] | Potency [3] | Potency [4] | Potency [5] | Potency [6] | Potency [7] | Potency [8] | Potency [9] | Potency [10] | Potency [15] | Potency [16] | Potency [17] | Potency [13] | Potency [14]

N#C/C=C/c1ccccc1
inactive: Potency [1] | Potency [2] | Potency [3] | Potency [4] | Potency [5] | Potency [6] | Potency [7] | Potency [8] | Potency [9] | Potency [10] | Potency [16] | Potency [17] | Potency [11] | Potency [19] | Potency [20] | Potency [12] | Potency [13] | Potency [14]

CCN(CC)CCOC(=O)C(C)(c1ccccc1)c1ccccc1
active: Potency [17] 0.013 µM
inactive: Potency [1] | Potency [2] | Potency [3] | Potency [4] | Potency [5] | Potency [6] | Potency [7] | Potency [8] | Potency [9] | Potency [10] | Potency [16] | Potency [11] | Potency [19] | Potency [20] | Potency [12] | Potency [13] | Potency [14]

Cc1cccc(Cc2cnc[nH]2)c1C
inactive: Potency [1] | Potency [2] | Potency [3] | Potency [4] | Potency [5] | Potency [6] | Potency [7] | Potency [8] | Potency [9] | Potency [10] | Potency [15] | Potency [16] | Potency [17] | Potency [11] | Potency [19] | Potency [12] | Potency [13] | Potency [14]

CCOC(=O)OC1=C(c2cc(C)ccc2C)C(=O)NC12CCC(OC)CC2 (stereo unspecified)
inactive: Potency [1] | Potency [2] | Potency [3] | Potency [4] | Potency [5] | Potency [6] | Potency [7] | Potency [9] | Potency [10] | Potency [15] | Potency [17] | Potency [11] | Potency [20] | Potency [12] | Potency [13] | Potency [14]
active: Potency [8] 40.8 µM
